An excerpt weighted towards active compounds, which were near 28% of everything screened.
PTK2B oligo ant: antagonists of Pyk2 self-association, primary screen, Q293 cells, FERM NanoBiT luminescence, HTS | 0.83% of 99,000 active | active compounds read low | z-score (the deposit names both 25 µM and 10 µM) | AID 1347419, 2020 | Protein-tyrosine kinase 2-beta (Homo sapiens), Q14289;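 active = Z-score of -3 or lower, scaled per plate to the spread of control and sample wells; inactive = z-score above -3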;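 note: negative z-score means lost luminescence so less FERM oligomerization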
Target sequence (Q14289 whole entry, looked up): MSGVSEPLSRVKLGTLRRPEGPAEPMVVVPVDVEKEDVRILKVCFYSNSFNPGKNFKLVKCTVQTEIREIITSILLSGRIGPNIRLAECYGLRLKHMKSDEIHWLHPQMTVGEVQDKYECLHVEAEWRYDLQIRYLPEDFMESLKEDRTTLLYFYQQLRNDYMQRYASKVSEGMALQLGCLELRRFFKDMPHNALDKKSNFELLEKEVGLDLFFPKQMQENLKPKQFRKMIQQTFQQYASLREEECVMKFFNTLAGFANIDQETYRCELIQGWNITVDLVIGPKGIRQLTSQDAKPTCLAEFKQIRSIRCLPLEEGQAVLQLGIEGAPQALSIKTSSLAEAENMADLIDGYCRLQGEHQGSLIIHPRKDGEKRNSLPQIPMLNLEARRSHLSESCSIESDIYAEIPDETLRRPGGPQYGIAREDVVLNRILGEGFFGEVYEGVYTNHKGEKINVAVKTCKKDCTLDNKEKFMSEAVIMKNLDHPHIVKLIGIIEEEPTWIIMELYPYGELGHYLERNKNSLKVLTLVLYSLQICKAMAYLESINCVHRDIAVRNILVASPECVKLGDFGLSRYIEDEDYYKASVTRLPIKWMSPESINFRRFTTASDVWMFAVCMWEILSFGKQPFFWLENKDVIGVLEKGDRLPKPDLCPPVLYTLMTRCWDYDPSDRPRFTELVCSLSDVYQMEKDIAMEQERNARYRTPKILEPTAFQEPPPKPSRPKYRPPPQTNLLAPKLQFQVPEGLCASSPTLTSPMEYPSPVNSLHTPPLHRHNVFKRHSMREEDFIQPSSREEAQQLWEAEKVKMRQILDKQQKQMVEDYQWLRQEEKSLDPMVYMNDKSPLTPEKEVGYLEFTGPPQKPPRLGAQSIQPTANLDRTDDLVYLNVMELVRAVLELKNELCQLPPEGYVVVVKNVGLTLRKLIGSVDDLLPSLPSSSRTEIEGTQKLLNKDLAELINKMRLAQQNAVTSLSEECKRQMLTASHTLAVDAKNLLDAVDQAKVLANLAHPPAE
CYP2C9 inh: blockers of cytochrome P450 2C9 activity – biochemical, luminescence, ADME assay, primary screen | P11712 | CYP2C9 Supersomes, luciferin-H conversion | inhibition, % at 5 µM | 20% of 96,000 active;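 active = blocking of liver enzyme CYP2C9 beyond about 50% at 5 µM, limit read from the data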
CYP2C9 act: human CYP2C9 activators, primary screen, biochemical, luminescence; Cytochrome P450 2C9 (Homo sapiens), P11712; recombinant CYP2C9, luciferin-H conversion; active compounds read high; factor 1 = untreated enzyme, 0 = blocked; activation factor at 5 µM; 1.4% of 96,000 active; AID 1024, 2008;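 active = activation factor of 2 or more for CYP2C9 at a 5 µM dose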;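 note: 0 = sulfaphenazole-blocked wells and 1 = vehicle-only wells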
CYP2C19 inhib: blockers of cytochrome P450 2C19 activity – biochemical, luminescence, ADME assay, primary screen | inhibition, % at 5 µM | 21% of 96,000 active | CYP2C19 Supersomes, luciferin-H EGE luminescence, 30 min | P33261;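 active = CYP2C19 inhibition above a set limit at 5 µM in the primary screen, cut at about 50% in these data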;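 note: plate controls were negative control wells for no effect and 2.5 mM tranylcypromine positive control for full effect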
CYP2C19 act: human CYP2C19 activators, primary screen, biochemical, luminescence | Cytochrome P450 2C19 (Homo sapiens), P33261 | recombinant CYP2C19, luciferin-H EGE luminescence; active compounds read high; 0 = fully inhibited enzyme, 1 = untreated enzyme | activation factor at 5 µM | 96,000 tested, under 10 active | AID 1025, 2008;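 active = activation factor of at least 2 at 5 µM in the primary screen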;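 note: 0 = wells with 2.5 mM tranylcypromine and 1 = vehicle-only wells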
* hit, by the source's call; · = no result given.

SMILES	PTK2B oligo ant	CYP2C9 inh	CYP2C9 act	CYP2C19 inhib	CYP2C19 act
COC(=O)CCn1nnc(-c2ccc(C(C)C)cc2)n1	1.71	-13.2	1.1	3.6	1
CCOC(=O)CNc1c(-c2ccc(Cl)cc2)nc2cnccn12	-0.21	74.1*	0.3	88.9*	0.1
COc1ccc(CN2CCN(C(=O)c3cccnc3)CC2)cc1Br	0.62	47.3	0.5	93.6*	0.1
NC(=S)Nc1nc2ccccc2[nH]c1=O	·	0.4	1	0.3	1
c1cc(C(c2nnnn2C2CCCC2)N2CCOCC2)ccn1 (stereo not drawn)	0.03	28.0	0.7	83.4*	0.2
COc1ccc([C@@H]2[C@H]3C(=O)N(c4cccc(C(F)(F)F)c4)C(=O)[C@H]3ON2C)cc1	-0.03	36.6	0.6	54.8*	0.5
Cc1cc(NC(=O)C(C)Oc2ccc(Cl)cc2Cl)n(-c2ccccc2)n1 (stereo not drawn)	-0.04	63.1*	0.4	74.9*	0.3
O=S(=O)(c1cc(Cl)ccc1Cl)N1CCCCC1	-0.26	-229.4	3.3*	64.6*	0.4
Cc1ccc(CNC(=O)C2CC(c3cccc([N+](=O)[O-])c3)=NO2)cc1 (stereo not drawn)	·	4.0	1	75.1*	0.2
Cn1c(-n2c(CCN3C(=O)c4ccccc4C3=O)nc3ccccc3c2=O)nc2ccccc21	·	92.4*	0.1	86.7*	0.1
C(=N\c1nc2ccccc2n1Cc1ccccc1)/c1cccs1	0.39	36.5	0.6	6.6	0.9
O=C(NCc1cccnc1)NC1(C(F)(F)F)Oc2ccccc2O1	0.23	24.8	0.8	90.4*	0.1
COc1ccc(CNC(=O)c2c(N)n(CCCN3CCOCC3)c3nc4ccccc4nc23)cc1	0.66	12.7	0.9	74.9*	0.3
COc1cc2c(cc1NC(=O)CCCCCN1C(=O)CCC1=O)oc1ccccc12	-0.79	0.3	1	8.7	0.9
CC(C)N1C(=S)SC2CS(=O)(=O)C=C21 (stereo not drawn)	-0.2	-13.4	1.1	9.6	0.9
COC(=O)c1ccc(N2CCOCC2)c(F)c1	0.94	42.1	0.6	36.3	0.6
COC(=O)CCC(=O)c1oc2ccc(Cl)cc2c1NC(=O)CCCN1C(=O)c2ccccc2C1=O	-0.49	79.9*	0.2	67.0*	0.3
CSc1nc(-c2ccco2)nn1C(=O)c1cccs1	-0.32	88.3*	0.1	38.4	0.6
CCOc1ccc(-c2nc(-c3cccnc3)no2)cc1OCC	-0.26	13.1	0.9	62.5*	0.4
Cc1nnc(SCC(=O)c2cc(C)n(C3CC3)c2C)s1	0.66	-35.6	1.4	-2.0	1
COc1ccc(NC(=O)C2CCN(C(=O)c3cccs3)CC2)cc1OC	0.72	-29.8	1.3	-4.8	1
CCOC(=O)N1CCC(Nc2c(NCCCN(CC)c3cccc(C)c3)c(=O)c2=O)CC1	·	2.1	1	13.1	0.9
CC(=O)c1ccc(NS(=O)(=O)c2ccc(CC(C)C)cc2)cc1	-1.12	85.9*	0.1	66.8*	0.3
COc1ccc(-c2nc3n(n2)C(c2ccccc2Cl)C(C(N)=O)=C(C)N3)cc1 (stereo not drawn)	·	15.2	0.8	52.6*	0.5
COc1ccc2[nH]c(C)c(CCN(Cc3cccs3)C(=S)Nc3ccc(F)cc3)c2c1	·	87.0*	0.1	45.4	0.5
SMILES	PTK2B oligo ant	CYP2C9 inh	CYP2C9 act	CYP2C19 inhib	CYP2C19 act
Cc1ccc(OC(=O)CCC(=O)OCCCC(F)(F)C(F)(F)F)cc1	0.89	-7.3	1.1	-13.7	1.1
O=C(O)CCCNS(=O)(=O)c1ccc(F)cc1	-0.34	-6.0	1.1	-12.7	1.1
COc1cccc(CNc2cnc3ccccc3c2)c1O	-1.5	·	·	·	·
CC(C)[C@H](NC(=O)OCc1ccccc1)C(=O)OCC(=O)NC1CCCCC1	0.42	81.0*	0.2	77.9*	0.2
CCOc1cc(CN2CCOCC2)cc(C(C)=O)c1	0.76	6.0	0.9	30.7	0.7
Cn1c(C(C#N)C(=O)Cc2cccc3ccccc23)nc2ccccc21 (stereo not drawn)	0.2	-1.7	1	1.0	1
Cc1cc(SCc2cc(=O)[nH]c3ccccc23)nc2ccccc12	-0.54	-1.2	1	-6.5	1.1
CN(C)CCNC(=O)C12CC3(C)CC(C)(CC(C)(C3)C1)C2	5.51	0.5	1	12.7	0.9
O=c1c2[nH]c3cccc(Cl)c3c2ncn1Cc1ccncc1	0.85	51.5*	0.5	57.9*	0.4
CCOC(=O)N1CCN(C(c2ccccc2)c2sc3nc(C)nn3c2O)CC1 (stereo not drawn)	-0.22	·	·	·	·
O=C(COc1ccc(S(=O)(=O)N2CCCC2)cc1)NCc1ccco1	0.09	30.1	0.7	-13.1	1.1
Cn1c(SCC(=O)N2CCOCC2)nc(O)cc1=O	0.32	5.3	0.9	0.3	1
Cc1cc(=O)oc2cc(OCC(=O)NCc3ccco3)ccc12	-0.07	·	·	·	·
CC(=Nc1ccccc1)Nc1ccccc1	-0.79	-9.4	1.1	78.9*	0.2
CCOC(=O)c1ccc(CSc2n[nH]c(C)n2)o1	-1.36	20.5	0.8	65.4*	0.3
COc1ccc(C)cc1NC(=O)CN1CCN(c2ccccc2F)CC1	-0.34	34.4	0.7	69.7*	0.3
Cc1csc2nc(CCNS(=O)(=O)c3ccc4c(c3)OCCO4)cn12	·	-51.5	1.5	61.5*	0.4
CCCCn1nc2cc(C(=O)NCc3ccc(OC(F)(F)F)cc3)ccc2c1OC	·	11.1	0.9	16.5	0.8
COc1cc2c(cc1OC)C1=C(C#N)CC/C(=N\S(=O)(=O)c3ccccc3)N1CC2	·	86.8*	0.1	68.8*	0.3
CCn1c(CCNC(=O)c2ccc(Cl)c(Cl)c2)nnc1SCCOc1ccc(OC)cc1	-0.79	21.9	0.8	13.3	0.9
Cc1cc(NS(=O)(=O)c2ccccc2)n(-c2ccccc2)n1	-0.28	86.3*	0.1	3.7	1
COc1cc(NC(=S)NCc2ccco2)cc(OC)c1	-0.45	10.3	0.9	67.4*	0.3
Cc1ccc(S(=O)(=O)N2CCN(C(=O)CCC(=O)OCC(=O)Nc3cccc(C#N)c3)CC2)cc1	1.21	75.0*	0.3	77.7*	0.2
Cc1ccc(-c2nn(CC(=O)Nc3cccnc3)c(=O)c3ccccc23)cc1	-0.5	80.9*	0.2	15.7	0.8
O=C(O)/C=C/C(=O)NNC(=O)c1ccc(Br)cc1	0.61	·	·	·	·
